Where “and” joins values, the source holds several entries; their conditions need not be identical. Equal values may be shown once. Results filed as inconclusive are left out. A structure can be active in one record and inactive in another. Calls of active or inactive are those of the source. Unless noted, calls follow the shape of the dose curve; as a rule, active = well fitted curve in the direction sought with a large enough effect in the repeat runs; inconclusive = weak or mixed curves; inactive = no such curve, though single readings can be large; an effect the other way counts as inactive or inconclusive.
Tests used:
[1] = qHTS assay to identify small molecule agonists of the hypoxia (HIF-1) signaling pathway - cell viability counter screen (AID 1224844; calls by dose curve; also: nearly all actives have a fitted effect of over 50% in size; also: potency is read from the fitted curve at half-maximal effect)
Method in brief: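 Multiplexed with the HRE beta-lactamase assay, this viability read used CellTiter-Glo luminescence (30 min, RT) on HRE-bla ME-180 cells treated 17 hrs with compounds in 0.5% dialyzed FBS medium.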

[2] = qHTS assay to identify small molecule agonists of the hypoxia (HIF-1) signaling pathway (AID 1224846; active = well fitted activation curve with a large enough effect in the signal ratio in the repeat runs, not every such curve was filed as active; the % refers to the signal ratio)
Method in brief: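 Hypoxia-pathway activation was scored as increased beta-lactamase from an HRE-controlled reporter in ME-180 cells; plated at 2,000 cells per well with 0.5% dialyzed FBS, they were exposed 17 hrs to compounds and then given CCF4-AM.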

[3] = qHTS assay to identify small molecule agonists of H2AX - cell viability counter screen (AID 1224847; calls by dose curve; also: nearly all actives have a fitted effect of over 30% in size; also: potency is read from the fitted curve at half-maximal effect)
Method in brief: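 After overnight plating of 1000 CHO-K1 cells per well, a 15-concentration compound series was applied for 3 hr at 37C. Luminescence from CellTiter-Glo, read following 30 min at room temperature, reflected cell viability.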

[4] = qHTS assay to identify small molecule antagonists of the estrogen related receptor (ERR) signaling pathway from Tox21 library (AID 1224848); also: nearly all actives have a fitted effect of over 50% in size; also: potency is read from the fitted curve at half-maximal effect
Method in brief: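 Reading was by luminescence 30 min after ONE-Glo addition. Before that, ERR cells at 2,000 per well had rested 6 h at 37 C/5% CO2 and then received pin-tooled compounds in DMSO for 18 h at 37 C.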

[5] = qHTS assay to identify small molecule agonists of the estrogen related receptor (ERR) signaling pathway from Tox21 library (AID 1224849; calls by dose curve; also: nearly all actives have a fitted effect of over 15% in size); details: ERR reporter cell line, ONE-Glo luciferase, 18 h
Method in brief: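 Six hours post-seeding at 37 C/5% CO2, ERR cells receive DMSO-solubilised compounds; after 18 h at 37 C, ONE-Glo reagent is applied and luminescence recorded.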

[6] = qHTS RealTime-Glo MT Cell Viability Assay in HepG2 cells - 24 hour (AID 1224867); also: nearly all actives have a fitted effect of over 50% in size; also: potency is read from the fitted curve at half-maximal effect
Method in brief: (§1)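 HepG2 cells (600/well) were dispensed with RealTime-Glo reagents, incubated 5 h at 37 °C, then treated with compounds in DMSO for up to 40 h. Nonlytic NanoLuc luminescence reflecting viable cells was read at each stated time point.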

[7] = qHTS RealTime-Glo MT Cell Viability Assay in HEK293 cells - 32 hour (AID 1224868); also: nearly all actives have a fitted effect of over 50% in size; also: potency is read from the fitted curve at half-maximal effect
Method in brief: (§2)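 HEK293 cells seeded with NanoLuc/prosubstrate reagent, rested 5 h at 37 C, then dosed and kept at 37 C up to 40 h. Nonlytic real-time luminescence from viable cells read at 0, 8, 16, 24, 32 and 40 h.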

[8] = A CellTox Green Cytotoxicity Assay to monitor cytotoxicity in HEK293 cells - 0 hour (AID 1224869); also: nearly all actives have a fitted effect of over 50% in size; also: potency is read from the fitted curve at half-maximal effect
Method in brief: (§3)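 Seeding of HEK293 cells together with cytotoxicity dye preceded a 5 h incubation at 37 C/5% CO2. Test compounds in DMSO were then added and fluorescence monitored across 40 h.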

[9] = qHTS RealTime-Glo MT Cell Viability Assay in HepG2 cells - 40 hour (AID 1224870); also: nearly all actives have a fitted effect of over 50% in size; also: potency is read from the fitted curve at half-maximal effect
Method in brief: (§4)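 Real-time viability: cells seeded at 600 per well together with NanoLuc and cell-permeant prosubstrate, compounds added after 5 h incubation. Luminescence tracked at 0, 8, 16, 24, 32 and 40 h of exposure.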

[10] = A CellTox Green Cytotoxicity Assay to monitor cytotoxicity in HEK293 cells - 40 hour (AID 1224871); also: nearly all actives have a fitted effect of over 45% in size
Method in brief: as §3

[11] = qHTS RealTime-Glo MT Cell Viability Assay in HEK293 cells - 16 hour (AID 1224872); also: nearly all actives have a fitted effect of over 50% in size; also: potency is read from the fitted curve at half-maximal effect
Method in brief: as §2

[12] = qHTS RealTime-Glo MT Cell Viability Assay in HepG2 cells - 8 hour (AID 1224873); also: nearly all actives have a fitted effect of over 55% in size; also: potency is read from the fitted curve at half-maximal effect
Method in brief: as §4

[13] = qHTS RealTime-Glo MT Cell Viability Assay in HEK293 cells - 40 hour (AID 1224874); details: RealTime-Glo luminescence; max response: stronger effect = lower value; also: nearly all actives have a fitted effect of over 50% in size; also: potency is read from the fitted curve at half-maximal effect
Method in brief: (§5)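 Tox21 screen in HEK293 using RealTime-Glo MT chemistry, with cells and reagent co-dispensed. Luminescence proportional to viable cell number was captured at intervals during 40 h compound exposure at 37 C.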

[14] = A CellTox Green Cytotoxicity Assay to monitor cytotoxicity in HEK293 cells - 24 hour (AID 1224875); also: nearly all actives have a fitted effect of over 45% in size; also: potency is read from the fitted curve at half-maximal effect
Method in brief: as §3

[15] = A CellTox Green Cytotoxicity Assay to monitor cytotoxicity in HepG2 cells - 16 hour (AID 1224876); also: nearly all actives have a fitted effect of over 45% in size; also: potency is read from the fitted curve at half-maximal effect
Method in brief: (§6)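 Nonlytic assay: viable cells exclude the dye, so fluorescence scales with cell death. HepG2 at 600 cells/well, compounds added after 5 h, signal read across 40 h.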

[16] = qHTS RealTime-Glo MT Cell Viability Assay in HepG2 cells - 32 hour (AID 1224877); also: nearly all actives have a fitted effect of over 55% in size; also: potency is read from the fitted curve at half-maximal effect
Method in brief: as §1

[17] = A CellTox Green Cytotoxicity Assay to monitor cytotoxicity in HepG2 cells - 24 hour (AID 1224878); also: nearly all actives have a fitted effect of over 45% in size; also: potency is read from the fitted curve at half-maximal effect
Method in brief: as §6

[18] = A CellTox Green Cytotoxicity Assay to monitor cytotoxicity in HepG2 cells - 40 hour (AID 1224879); also: nearly all actives have a fitted effect of over 40% in size; also: potency is read from the fitted curve at half-maximal effect
Method in brief: as §6

[19] = qHTS RealTime-Glo MT Cell Viability Assay in HEK293 cells - 0 hour (AID 1224880); also: nearly all actives have a fitted effect of over 45% in size; also: potency is read from the fitted curve at half-maximal effect
Method in brief: as §5

[20] = qHTS assay to identify small molecule agonists of H2AX (AID 1224845; active = well fitted activation curve with a large enough effect in the signal ratio in the repeat runs, not every such curve was filed as active; the % refers to the signal ratio)
Method in brief: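 Phospho-H2AX Ser139 measured by HTRF (ex 320 nm; em 665 and 620 nm) after 24 hr antibody incubation. Compounds, 15 concentrations, 0.76% DMSO, were applied to CHO-K1 cells for 3hr at 37C before lysis.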
% is scaled to controls: 0 for no effect and ±100 for the full control effect.

O=[N+]([O-])c1ccc2c(c1)Cc1ccccc1-2
inactive: Potency [1] | Potency [2] | Potency [3] | Potency [4] | activity change, positive = activation ([5]; at 92.4 µM (top of the series)) 1.03% and -0.93% | Potency [6] | Potency [7] | Potency [8] | Potency [9] | Potency [10] | Potency [11] | Potency [12] | max response [13] 0.388% and -3.63% | Potency [14] | Potency [15] | Potency [16] | Potency [17] | Potency [18] | Potency [19]

O=C(O)c1ccccc1Nc1cccc(C(F)(F)F)c1
inactive: Potency [1] | outcome [20] | Potency [3] | Potency [6] | Potency [7] | Potency [8] | Potency [9] | Potency [11] | Potency [12] | max response [13] -19.7% and -3.43% | Potency [14] | Potency [16] | Potency [17] | Potency [18] | Potency [19]

Nc1ccccc1N
56.2 µM (active) and inactive: Potency [15] | Potency [17]
inactive: Potency [2] | Potency [3] | Potency [6] | Potency [7] | Potency [9] | Potency [12] | max response [13] -5.16% | Potency [16]
active: Potency [1] 43.6 µM | Potency [8] 50.1 µM | Potency [14] 50.1 µM | Potency [18] 28.2 µM

COC(=O)C1=C(C)NC(C)=C(C(=O)OCCN(C)Cc2ccccc2)C1c1cccc([N+](=O)[O-])c1 (stereo not given)
48.7 µM (active) and inactive: Potency [17] | Potency [18]
active: Potency [3] 44.7 µM and 49.2 µM | Potency [6] 24.4 µM and 10.7 µM | Potency [7] 21.7 µM and 16.9 µM | Potency [9] 43.4 µM | Potency [11] 21.7 µM and 16.9 µM | Potency [12] 24.4 µM and 19 µM | Potency [13] 24.4 µM and 16.9 µM | Potency [16] 43.4 µM | Potency [19] 5.46 µM and 6.01 µM
inactive: Potency [1] | outcome [20] | Potency [8] | Potency [10] | Potency [14]

CCCCc1oc2ccccc2c1C(=O)c1cc(I)c(OCCN(CC)CC)c(I)c1
active: Potency [1] 27.8 µM and 21.3 µM | Potency [3] 80.7 µM and 43.8 µM | Potency [4] 48.9 µM and 29.8 µM | Potency [6] 39.2 µM and 23.9 µM | Potency [7] 34.9 µM and 23.9 µM | Potency [9] 39.2 µM | Potency [11] 39.2 µM and 21.3 µM | Potency [12] 39.2 µM | Potency [13] 34.9 µM and 23.9 µM | Potency [15] 44 µM | Potency [16] 39.2 µM and 23.9 µM | Potency [17] 39.2 µM | Potency [18] 31.1 µM and 26.8 µM
inactive: activity change, positive = activation ([5]; at 42.5 µM (top of the series)) -36% and -39.6% | Potency [8] | Potency [19]
